The structures appear in SMILES notation. Active and inactive are the calls of the source.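 How the source made its calls, unless noted: active means normalized viability below 100% at a tested concentration; inactive means the rest.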

Experiment [1] in a line: ovarian cancer cell viability with rucaparib, profiling panel, oncology-focused library, rucaparib conditional (AID 1508598). The following applies: patient-derived ovarian cancer cells, CellTiter-Glo viability, 144 h, stronger effect = lower value. In general terms: In ATP-based viability assays light output follows the ATP content of the culture.
Experiment [2] can be described thus: kinase inhibitors against Plasmodium liver-stage infection, cell-based, known kinase inhibitor set, luminescence, hepatoma host viability (AID 624392; call rule not given here;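 further: infected cells incubated roughly two days before readout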). Conditions: Plasmodium liver stage in hepatoma cells, luciferase luminescence, concentration not given here; liver cell % of control: measured here: host liver cell viability; parasite % of control: stronger effect = lower value.

Experiment [3] can be described thus: modulators of glucocorticoid suppression of NF-kB, cell-based, luciferase, IL-1B stimulus, dexamethasone (AID 624486; call rule not given here;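 on percent of negative control (+Dex): 100% = mean signal of vehicle control wells on the plate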). Conditions: NF-kB luciferase reporter, IL-1B + dexamethasone, luminescence; percent of negative control (+Dex): actives lie on both sides, concentration not given here; z-score: measured here: IL-1B alone, no Dex. (In general: Reporter assays use an easily measured gene product as a stand-in for the process of interest.)

Experiment [4] can be described thus: kinase inhibitors altering Pseudomonas killing of worms, whole organism (AID 651566; call rule not given here;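 further: tested at 14 µM; sign flipped so higher z means a lower ratio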). The following applies: C. elegans killed by P. aeruginosa, survival ratio.
Experiment [5] can be described thus: activators of macrophage pro-inflammatory response, cell-based, murine, luminescence (AID 652131; call rule not given here). The following applies: murine macrophage pro-inflammatory reporter, stronger effect = higher value.
Experiment [6] in a line: survival rescue of mitochondrial mutant cells in low glucose, primary screen, MELAS cybrids, Rieske KO mouse fibroblasts, CellTiter-Glo (AID 1508586;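 active means mean z-score across replicates of 1.96 or higher in either the MELAS or the Rieske mutant cell line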;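 further: z relative to plate mean and SD of compound and empty wells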).
The mark [7] stands for this setting: at 0.000305 µM, OCI-C5x cells, with rucaparib 10 µM, 100% = cells with rucaparib alone.
[8] abbreviates: at 0.000305 µM, OCI-C5x cells, without rucaparib.
The mark [9] stands for this setting: at 0.000305 µM, OCI-P5x cells, with rucaparib 20 µM, 100% = cells with rucaparib alone.
Setting [10] is: at 0.000305 µM, OCI-P5x cells, without rucaparib.
Where [11] appears, read: at 0.00122 µM, OCI-C5x cells, with rucaparib 10 µM, 100% = cells with rucaparib alone.
Setting [12] is: at 0.00122 µM, OCI-C5x cells, without rucaparib.
The mark [13] stands for this setting: at 0.00122 µM, OCI-P5x cells, with rucaparib 20 µM, 100% = cells with rucaparib alone.
[14] abbreviates: at 0.00122 µM, OCI-P5x cells, without rucaparib.
[15] abbreviates: at 0.00488 µM, OCI-C5x cells, with rucaparib 10 µM, 100% = cells with rucaparib alone.
The mark [16] stands for this setting: at 0.00488 µM, OCI-C5x cells, without rucaparib.
Setting [17] is: at 0.00488 µM, OCI-P5x cells, with rucaparib 20 µM, 100% = cells with rucaparib alone.
The mark [18] stands for this setting: at 0.00488 µM, OCI-P5x cells, without rucaparib.
[19] abbreviates: at 0.0195 µM, OCI-C5x cells, with rucaparib 10 µM, 100% = cells with rucaparib alone.
[20] abbreviates: at 0.0195 µM, OCI-C5x cells, without rucaparib.
[21] abbreviates: at 0.0195 µM, OCI-P5x cells, with rucaparib 20 µM, 100% = cells with rucaparib alone.
Where [22] appears, read: at 0.0195 µM, OCI-P5x cells, without rucaparib.
Where [23] appears, read: at 0.0781 µM, OCI-C5x cells, with rucaparib 10 µM, 100% = cells with rucaparib alone.
Where [24] appears, read: at 0.0781 µM, OCI-C5x cells, without rucaparib.
Where [25] appears, read: at 0.0781 µM, OCI-P5x cells, with rucaparib 20 µM, 100% = cells with rucaparib alone.
The mark [26] stands for this setting: at 0.0781 µM, OCI-P5x cells, without rucaparib.
[27] abbreviates: at 0.313 µM, OCI-C5x cells, with rucaparib 10 µM, 100% = cells with rucaparib alone.
The mark [28] stands for this setting: at 0.313 µM, OCI-C5x cells, without rucaparib.
The mark [29] stands for this setting: at 0.313 µM, OCI-P5x cells, with rucaparib 20 µM, 100% = cells with rucaparib alone.
Setting [30] is: at 0.313 µM, OCI-P5x cells, without rucaparib.
Setting [31] is: at 1.25 µM, OCI-C5x cells, with rucaparib 10 µM, 100% = cells with rucaparib alone.
[32] abbreviates: at 1.25 µM, OCI-C5x cells, without rucaparib.
Setting [33] is: at 1.25 µM, OCI-P5x cells, with rucaparib 20 µM, 100% = cells with rucaparib alone.
[34] abbreviates: at 1.25 µM, OCI-P5x cells, without rucaparib.
[35] abbreviates: at 5 µM, OCI-C5x cells, with rucaparib 10 µM, 100% = cells with rucaparib alone.
The mark [36] stands for this setting: at 5 µM, OCI-C5x cells, without rucaparib.
The mark [37] stands for this setting: at 5 µM, OCI-P5x cells, with rucaparib 20 µM, 100% = cells with rucaparib alone.
[38] abbreviates: at 5 µM, OCI-P5x cells, without rucaparib.

The viability is a read-out of living cells in per cent, often relative to untreated cells. As to `CC[C@]1(O)C[C@@H]2CN(CCc3c([nH]c4ccccc34)[C@@](C(=O)OC)(c3cc4c(cc3OC)N(C=O)[C@H]3[C@@](O)(C(=O)OC)[C@H](OC(C)=O)[C@]5(CC)C=CCN6CC[C@@]43[C@@H]65)C2)C1`, the viability in experiment [1] (setting [7]) was 113% (inactive); in experiment [1] (setting [8]), 110% (inactive); in experiment [1] (setting [9]), 91.7% (active); in experiment [1] (setting [10]), 90.9% (active); in experiment [1] (setting [11]), 106% (inactive); in experiment [1] (setting [12]), 106% (inactive). The viability in experiment [1] (setting [13]) is 73.6% (active); in experiment [1] (setting [14]), 31.5% (active); in experiment [1] (setting [15]), 66.7% (active); in experiment [1] (setting [16]), 41.5% (active); in experiment [1] (setting [17]) it was 51% (active); in experiment [1] (setting [18]), 17.7% (active). The viability in experiment [1] (setting [19]) was 44.5% (active); in experiment [1] (setting [20]), 29% (active); in experiment [1] (setting [21]) it was 57.9% (active); in experiment [1] (setting [22]), 14.5% (active); in experiment [1] (setting [23]), 36.6% (active); in experiment [1] (setting [24]), 24% (active). The viability in experiment [1] (setting [25]) is 49.3% (active); in experiment [1] (setting [26]) it was 12.1% (active); in experiment [1] (setting [27]), 34% (active); in experiment [1] (setting [28]) it was 23.4% (active); in experiment [1] (setting [29]) it was 49.8% (active); in experiment [1] (setting [30]), 10.9% (active). The viability in experiment [1] (setting [31]) was 33.5% (active); in experiment [1] (setting [32]), 23.5% (active); in experiment [1] (setting [33]) it was 44.2% (active); in experiment [1] (setting [34]), 12.2% (active); in experiment [1] (setting [35]), 34.1% (active); in experiment [1] (setting [36]), 22.9% (active). Further, the viability in experiment [1] (setting [37]) is 43% (active); in experiment [1] (setting [38]) it was 11.8% (active).
`COC(=O)Nc1nc2ccc(Sc3ccc(NC(=O)Nc4cc(C(F)(F)F)ccc4F)cc3)cc2[nH]1` gave a liver cell % of control in experiment [2] of 136%. Also, the parasite % of control in experiment [2] was 195% (inactive). Further, the percent of negative control (+Dex) in experiment [3] was 96.5% (inactive). Also, the z-score is -0.175 in experiment [3]; -0.56 (inactive) in experiment [4]; 1.3 (inactive) in experiment [5]; -0.309 (inactive) in experiment [6] (MELAS cybrid survival, CellTiter-Glo 48 h, stronger effect = higher value); -0.32 in experiment [6] (Rieske KO mouse fibroblast survival, CellTiter-Glo 72 h).
Consider `CCCCCOC(=O)Nc1nc(=O)n([C@@H]2O[C@H](C)[C@@H](O)C2O)cc1F` (some centres not stated), for which the viability in experiment [1] (setting [7]) is 114% (inactive); in experiment [1] (setting [8]), 111% (inactive); in experiment [1] (setting [9]) it was 115% (inactive); in experiment [1] (setting [10]), 116% (inactive); in experiment [1] (setting [11]), 119% (inactive); in experiment [1] (setting [12]), 120% (inactive). Further, the viability in experiment [1] (setting [13]) was 123% (inactive); in experiment [1] (setting [14]), 115% (inactive); in experiment [1] (setting [15]), 111% (inactive); in experiment [1] (setting [16]) it was 126% (inactive); in experiment [1] (setting [17]), 115% (inactive); in experiment [1] (setting [18]), 123% (inactive). The viability in experiment [1] (setting [19]) is 126% (inactive); in experiment [1] (setting [20]), 113% (inactive); in experiment [1] (setting [21]), 115% (inactive); in experiment [1] (setting [22]), 123% (inactive); in experiment [1] (setting [23]), 101% (inactive); in experiment [1] (setting [24]), 111% (inactive). Also, the viability in experiment [1] (setting [25]) was 121% (inactive); in experiment [1] (setting [26]) it was 118% (inactive); in experiment [1] (setting [27]), 106% (inactive); in experiment [1] (setting [28]), 109% (inactive); in experiment [1] (setting [29]) it was 115% (inactive); in experiment [1] (setting [30]), 123% (inactive). Also, the viability is 105% (inactive) in experiment [1] (setting [31]); 117% (inactive) in experiment [1] (setting [32]); 113% (inactive) in experiment [1] (setting [33]); 116% (inactive) in experiment [1] (setting [34]); 107% (inactive) in experiment [1] (setting [35]); 114% (inactive) in experiment [1] (setting [36]). Besides, the viability in experiment [1] (setting [37]) was 121% (inactive); in experiment [1] (setting [38]), 122% (inactive).

For the origin of these results see PubChem BioAssay.
